AC50 and outcome data for 9 compounds are collected here from PubChem BioAssay (EPA / NIEHS).

Experiment [1] in a line: CCTE_Padilla_ZF_Score.General: CCTE's 144 Hour Post-fertilization zebrafish Assay Score for General Malformation, Padilla Lab (AID 2284411). The method in brief:
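Malformation, death and hatching were scored at 6 dpf by two blinded observers under a stereo microscope. Embryos were dosed singly from 6-8 hpf in sealed plates of 10% Hanks' at 26C and rinsed on 5 dpf; DMSO baseline.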

The test system of experiment [2] is SRY-box transcription factor 2 (SOX2) Protein Expression, Deisenroth Lab, SOX2 (gene 6657). Briefly: CCTE_Deisenroth_DEVTOX-GLR_Endo_SOX2: CCTE's DevTox GLR-Endo Assay Evaluation of SRY-box transcription factor 2 (SOX2) Protein Expression, Deisenroth Lab (AID 2284412; active means hit-call score of the fitted dose curve at least 0.9, where 1 is the maximum). The method in brief:
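Endpoint is percent SOX2-positive cells (SOX2+ count/total cells) minus 0.2% DMSO control, from high-content imaging of fixed, nuclear-stained RUES2-GLR cells. Dosing twice at 24 h intervals over 48 h differentiation, 1 nM–200 uM in 10 points.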

Experiment [3] has as its system SRY-box transcription factor 17 (SOX17) Protein Expression, Deisenroth Lab, SOX17 (gene 64321). The experiment in a line: CCTE_Deisenroth_DEVTOX-GLR_Endo_SOX17: CCTE's DevTox GLR-Endo Assay Evaluation of SRY-box transcription factor 17 (SOX17) Protein Expression, Deisenroth Lab (AID 2284413). Put shortly:
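RUES2-GLR human pluripotent cells were seeded 24 h, then differentiated toward endoderm for 48 h with two chemical exposures 24 h apart (10-point series, 1 nM - 200 uM). Nuclei-stained fixed cells were imaged; endpoint is percent change in SOX17+ cells versus 0.2% DMSO.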

Experiment [4] in a line: Tanguay_ZF_120hpf_MO24: Oregon State University Tanguay Lab 24 Hour Post-fertilization zebrafish Assay for Mortality (AID 2284389). The method in brief: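 Embryo death at 24 hpf was recorded as present or absent in Tropical 5D zebrafish, dechorionated at 4 hpf and dosed statically from 6 hpf (28C, 0.64% DMSO); 5 uM trimethyltin chloride served as positive control.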
Experiment [5] is described as follows: Tanguay_ZF_120hpf_DP24: Oregon State University Tanguay Lab 24 Hour Post-fertilization zebrafish Assay for Delayed Development (AID 2284390). Put shortly:
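Scored at 24 hpf as a binary present/absent call of delayed development by brightfield, with dead embryos not assessed. Embryos (5D wild type, chorion removed with pronase at 4 hpf) dosed statically from 6 hpf at 28 C in 0.64% DMSO.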

Experiment [6] can be described thus: Tanguay_ZF_120hpf_CRAN: Oregon State University Tanguay Lab 120 Hour Post-fertilization zebrafish Assay for Craniofacial Malformation (AID 2284397). Put shortly: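 Scoring of craniofacial malformation as a binary endpoint was done at 120 hpf by brightfield microscopy and was not done in dead embryos. Exposure was static, starting at 6 hpf, in dechorionated wild-type embryos held singly at 28C with 0.64% DMSO final.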

Experiment [7] can be described thus: Tanguay_ZF_120hpf_AXIS: Oregon State University Tanguay Lab 120 Hour Post-fertilization zebrafish Assay for Axial Malformation (AID 2284398). Put shortly:
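Scoring was binary (present or absent) for body-axis defects, judged by brightfield imaging at 120 hpf in surviving larvae. Exposure was static at 28C from 6 hpf in chorion-free 5D wild-type embryos, with 0.64% DMSO vehicle.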

The nature of experiment [8]: Tanguay_ZF_120hpf_MORT: Oregon State University Tanguay Lab 120 Hour Post-fertilization zebrafish Assay for Mortality (AID 2284399). Put shortly: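 Mortality, recorded present/absent via brightfield imaging at 24 and 120 hpf, in 5D zebrafish embryos exposed statically from 6 hpf after pronase chorion removal. Exposure at 28C, 0.64% DMSO vehicle, DMSO baseline.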
A short description of experiment [9]: Tanguay_ZF_120hpf_EDEM: Oregon State University Tanguay Lab 120 Hour Post-fertilization zebrafish Assay for Edema Malformation (AID 2284400). The method in brief:
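Edema recorded as a binary endpoint under brightfield at 120 hpf, excluding embryos that died. Exposure was static, sealed, 28C, from 6 hpf in dechorionated wild-type larvae, final DMSO 0.64%, DMSO as baseline.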

A short description of experiment [10]: Tanguay_ZF_120hpf_MUSC: Oregon State University Tanguay Lab 120 Hour Post-fertilization zebrafish Assay for Muscle Malformation (AID 2284401). The method in brief:
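Scored as a binary brightfield endpoint at 120 hpf, fitted versus DMSO. Single dechorionated wild-type (Tropical 5D) zebrafish embryos per well, statically exposed at 28C from 6 hpf onward with final DMSO 0.64%.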

Experiment [11] is described as follows: Tanguay_ZF_120hpf_BRN: Oregon State University Tanguay Lab 120 Hour Post-fertilization zebrafish Assay for Brain Region Malformation (AID 2284402). The method in brief: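 Binary brightfield scoring of brain malformation at 120 hpf in 5D wild-type larvae, chorion removed with pronase at 4 hpf. Static exposure began at 6 hpf, 28C, sealed plates, DMSO 0.64% (vol/vol) as vehicle baseline.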

Experiment [12] is described as follows: Tanguay_ZF_120hpf_TCHR: Oregon State University Tanguay Lab 120 Hour Post-fertilization zebrafish Assay for Touch Responsive (AID 2284403). Put shortly:
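Binary touch-response calls are made at 120 hpf in 5D wild-type zebrafish larvae. These larvae were dechorionated with pronase and exposed singly from 6 hpf in sealed, dark plates at 28 °C with 0.64% DMSO final; dead embryos are excluded.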

The nature of experiment [13]: Tanguay_ZF_120hpf_ANY: Oregon State University Tanguay Lab 120 Hour Post-fertilization zebrafish Assay for Any Mortality and Malformation (AID 2284404). Put shortly:
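Dechorionated Tropical 5D wild-type embryos, one per well from 6 hpf, static exposure in sealed, dark plates at 28C until 120 hpf, 0.64% DMSO final. Brightfield scoring of mortality and malformations as binary presence/absence, pooling 13 morphology endpoints.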

Experiment [14] is described as follows: CCTE_Padilla_ZF_Score.Craniofacial: CCTE's 144 Hour Post-fertilization zebrafish Assay Score for Craniofacial Malformation, Padilla Lab (AID 2284405). The method in brief: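 Craniofacial defects were scored at 6 dpf by two blinded observers using stereomicroscopy. Exposure of wild-type embryos began at 6–8 hpf in sealed wells of 10% Hanks' solution at 26C, with chemical removed by rinsing at 5 dpf.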

Experiment [15] in a line: CCTE_Padilla_ZF_Score.Edema: CCTE's 144 Hour Post-fertilization zebrafish Assay Score for Edema Malformation, Padilla Lab (AID 2284406). Put shortly: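 Edema scored at 6 dpf by two blinded observers under a stereo microscope, in single outbred wild-type larvae exposed from 6-8 hpf in sealed wells (Hanks', 26C, 14:10 h light) and chemical-free after a 5 dpf rinse.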
Experiment [16] is described as follows: CCTE_Padilla_ZF_Score.Spine: CCTE's 144 Hour Post-fertilization zebrafish Assay Score for Spine Malformation, Padilla Lab (AID 2284407). The method in brief: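 Spine malformation scored at 6 dpf by two independent blinded observers under stereomicroscope, after static sealed exposure from 6–8 hpf at 26C in Hanks' solution with rinse on 5 dpf. Positive-direction fit against DMSO control.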

Experiment [17] is described as follows: CCTE_Padilla_ZF_Score.Swim_bladder: CCTE's 144 Hour Post-fertilization zebrafish Assay Score for Swim Bladder Malformation, Padilla Lab (AID 2284408). The method in brief:
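Swim bladder inflation scored at 6 dpf by two blinded observers under a stereo microscope. Exposure ran from 6–8 hpf in sealed wells of 10% Hanks' at 26C, with rinsing at 5 dpf; DMSO served as baseline.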

Experiment [18] is described as follows: CCTE_Padilla_ZF_Score.Position: CCTE's 144 Hour Post-fertilization zebrafish Assay Score for Position, Padilla Lab (AID 2284409). The method in brief:
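Wild-type zebrafish embryos (with chorions) exposed singly from 6–8 hpf in sealed wells of Hanks' solution at 26C, rinsed at 5 dpf. At 6 dpf, blinded assessors scored abnormal water-column position by brightfield stereomicroscopy, relative to DMSO.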

Experiment [19] can be described thus: CCTE_Padilla_ZF_Score.Living: CCTE's 144 Hour Post-fertilization zebrafish Assay Score for Viability, Padilla Lab (AID 2284410).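 Further: larval death at 6 dpf judged by absent heartbeat or coagulation.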 The method in brief: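 Mortality at 6 dpf, judged as absent heartbeat or coagulation by two blinded observers, after sealed static exposure beginning at 6–8 hpf at 26C. Larvae were rinsed free of chemical at 5 dpf, and activity was fitted relative to DMSO.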

The nature of experiment [20]: CCTE_Padilla_ZF_Score.Tail: CCTE's 144 Hour Post-fertilization zebrafish Assay Score for Tail Malformation, Padilla Lab (AID 2284414). Put shortly:
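Tail malformations were scored at 6 dpf by two blinded assessors under a stereo microscope. Chorionated embryos had been exposed from 6-8 hpf in sealed wells of 10% Hanks' at 26 C, then rinsed free of chemical at 5 dpf.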

Several values for one entry are separate records, joined by “and”; a condition that tells them apart may be missing. Equal entries are not always repeated. Inconclusive results are not listed. Some structures have more than one record in an assay (separate samples or runs), and their calls can disagree. Activity calls are given as the source filed them. How the source made its calls, unless noted: active means hit-call score of the fitted dose curve at least 0.9, where 1 is the maximum; inactive means score below 0.9.

With `Oc1c(Cl)c(Cl)c(Cl)c(Cl)c1Cl`, the half-maximal activity concentration (AC50) (commonly the concentration at which the activity in the assay is half-maximal) in experiment [1] was 0.681 µM (active).

Regarding `C=CC(N)=O`, the result in [2] and in experiment [3] was inactive.

For the compound `O=S(=O)(O)C(F)(F)C(F)(F)C(F)(F)C(F)(F)C(F)(F)C(F)(F)F`, the outcome in experiment [4], in [5], in experiment [6], in experiment [7], in experiment [8] and in experiment [9] was inactive. Besides, the result in [10], in [11], in experiment [12], in [14], in experiment [15] and in experiment [16] was inactive. The call in experiment [17], in experiment [18], in experiment [19], in experiment [1] and in experiment [20] was inactive. Moreover, the concentration at half-maximal activity (AC50) in experiment [6] was 85.1 µM (active); in experiment [7], 84.8 µM (active); in experiment [9], 85.1 µM (active); in experiment [10] it was 84.8 µM (active); in experiment [11], 81.8 µM (active); in [12] it was 84.8 µM (active). Further, the half-maximal activity concentration (AC50) in experiment [13] was 85.1 µM (active) and 71.3 µM (active); in experiment [14], 81.3 µM (active); in [15], 29.6 µM (active); in experiment [17], 38.9 µM (active); in [18], 87.5 µM (active); in [19], 88.7 µM (active). Besides, the AC50 in experiment [1] is 83.7 µM (active).

For `O=C(O)C(F)(F)C(F)(F)C(F)(F)C(F)(F)C(F)(F)C(F)(F)C(F)(F)C(F)(F)F`, the outcome in experiment [4], in experiment [5], in [6], in experiment [7], in experiment [8] and in experiment [9] was inactive. The compound was called inactive in experiment [10], in [11], in [12], in [13], in [14] and in experiment [16]. The compound was called inactive in [20]. In addition, the AC50 is 30.6 µM (active) in [15]; 30 µM (active) in [17]; 88.1 µM (active) in experiment [18]; 81.2 µM (active) in [19]; 31.2 µM (active) in experiment [1].

On to `O=C(O)C(F)(F)C(F)(F)C(F)(F)C(F)(F)C(F)(F)F`, for which the call in experiment [4], in experiment [5], in [6], in experiment [7], in [8] and in experiment [9] was inactive. The compound was called inactive in experiment [10], in experiment [11], in [12], in [13], in [14] and in experiment [15]. For the same compound, the compound was called inactive in experiment [16], in experiment [17], in experiment [18], in experiment [19], in experiment [1] and in [20].

As to `CC1=C2C[C@H]3[C@@H](CC=C4C[C@@H](O)CC[C@@]43C)[C@@H]2CC[C@]12O[C@@H]1C[C@H](C)CN[C@H]1[C@H]2C`, the compound was classed as inactive in [3].

Consider `NS(=O)(=O)C(F)(F)C(F)(F)C(F)(F)C(F)(F)C(F)(F)C(F)(F)C(F)(F)C(F)(F)F`, for which the result in experiment [4], in [7], in experiment [9], in experiment [10], in experiment [11] and in experiment [12] was inactive. The compound was called inactive in experiment [14], in experiment [16], in experiment [18] and in experiment [20]. The AC50 in [5] is 16.4 µM (active); in [6] it was 3.27 µM (active); in experiment [8], 5.51 µM (active); in experiment [13] it was 2.59 µM (active); in experiment [15], 0.582 µM (active); in experiment [17] it was 0.321 µM (active). The AC50 in [19] was 1.76 µM (active); in [1] it was 0.453 µM (active).

Regarding `O=C(O)C(F)(F)C(F)(F)C(F)(F)C(F)(F)C(F)(F)C(F)(F)C(F)(F)C(F)(F)C(F)(F)F`, the outcome in [4], in experiment [5], in [7], in [8], in [9] and in [10] was inactive. Moreover, the call in experiment [11], in [12], in experiment [14], in experiment [15], in [16] and in [18] was inactive. The outcome in experiment [20] was inactive. The half-maximal activity concentration (AC50) in experiment [6] is 19.5 µM (active); in [13], 8.9 µM (active); in [17] it was 11.5 µM (active); in experiment [19], 17.5 µM (active); in experiment [1], 11.5 µM (active).

In the case of `O=S(=O)(O)C(F)(F)C(F)(F)C(F)(F)C(F)(F)F`, the compound was classed as inactive in experiment [4], in [5], in experiment [6], in experiment [7], in experiment [8] and in [9]. Moreover, the outcome in [10], in [11], in [12], in [13], in [14] and in [15] was inactive. Further, the compound was classed as inactive in [16], in experiment [17], in experiment [18], in experiment [19], in [1] and in [20].
